Measured values taken from PubChem BioAssay AID1159580 (chemical genetic matrix, 2015).
About 2,000 (36%) of roughly 5,500 compounds were called active. About 18% were inconclusive and are not listed. No stated cut-off is given here; in the data, active means normalized growth mostly below about 0.91 (no sharp cut-off); inconclusive means no clear call, values can overlap the other calls; inactive means mostly above about 0.92. This is one part of the list.

Assay: chemical genetic growth profiling, strain panel (AID 1159580);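 further: tested at 20 µM; growth read once vehicle control cultures reached saturation at 30 °C; 1 = growth at the plate median or of vehicle wells; lower values mean less growth of the strain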
Conditions: growth OD

Measured: normalized growth

COc1c(CC=C(C)C)c2c(c3oc(=O)c(-c4ccc(OC(C)=O)cc4)c(OC(C)=O)c13)C=CC(C)(C)O2
inactive: S. cerevisiae deletion strains, locus YAL013W, strain DEP1, hits give low values 0.996 | S. cerevisiae deletion strains, locus YBR021W, strain FUR4, hits give low values 0.986 | S. cerevisiae deletion strains, locus YBR229C, strain ROT2, hits give low values 1.03 | S. cerevisiae deletion strains, locus YCL029C, strain bik1, hits give low values 1.02 | S. cerevisiae deletion strains, locus YDL035C, strain GPR1, hits give low values 1.04 | S. cerevisiae deletion strains, locus YDL074C, strain BRE1, hits give low values 1.08 | S. cerevisiae deletion strains, locus YDL101C, strain DUN1, hits give low values 1.03 | S. cerevisiae deletion strains, locus YDL185W, strain tfp1, hits give low values 1.02 | S. cerevisiae deletion strains, locus YDL192W, strain arf1, hits give low values 1.05 | S. cerevisiae deletion strains, locus YDR101C, strain arx1, hits give low values 1.01 | S. cerevisiae deletion strains, locus YDR162C, strain NBP2, hits give low values 1.04 | S. cerevisiae deletion strains, locus YDR318W, strain mcm21, hits give low values 1.02 | S. cerevisiae deletion strains, locus YDR388W, hits give low values 1.02 | S. cerevisiae deletion strains, locus YDR502C, strain sam2, hits give low values 1.03 | S. cerevisiae deletion strains, locus YER110C, hits give low values 1.01 | S. cerevisiae deletion strains, locus YER155C, strain BEM2, hits give low values 1.01 | S. cerevisiae deletion strains, locus YER167W, strain BCK2, hits give low values 1.02 | S. cerevisiae deletion strains, locus YGL078C, strain dbp3, hits give low values 1 | S. cerevisiae deletion strains, locus YGL086W, strain mad1, hits give low values 1.03 | S. cerevisiae deletion strains, locus YGL248W, strain PDE1, hits give low values 1.08 | S. cerevisiae deletion strains, locus YGR135W, strain pre9, hits give low values 1.02 | S. cerevisiae deletion strains, locus YGR252W, strain gcn5, hits give low values 1.1 | S. cerevisiae deletion strains, locus YHR079C, strain IRE1 (second series), hits give low values 1.02 | S. cerevisiae deletion strains, locus YHR094C, strain hxt1, hits give low values 1 | S. cerevisiae deletion strains, locus YHR129C, strain ARP1, hits give low values 1 | S. cerevisiae deletion strains, locus YHR200W, strain rpn10, hits give low values 1.03 | S. cerevisiae deletion strains, locus YIL066C, strain RNR3, hits give low values 1.02 | S. cerevisiae deletion strains, locus YIL073C, strain SPO22, hits give low values 1.06 | S. cerevisiae deletion strains, locus YIL125W, strain kgd1, hits give low values 1.02 | S. cerevisiae deletion strains, locus YIR030C, strain dcg1, hits give low values 0.996 | S. cerevisiae deletion strains, locus YJL095W, strain BCK1, hits give low values 1.12 | S. cerevisiae deletion strains, locus YJL134W, strain LCB3, hits give low values 1.01 | S. cerevisiae deletion strains, locus YJL168C, strain set2, hits give low values 0.997 | S. cerevisiae deletion strains, locus YJL187C, strain SWE1 (second series), hits give low values 1.03 | S. cerevisiae deletion strains, locus YJR043C, strain POL32, hits give low values 1.07 | S. cerevisiae deletion strains, locus YJR075W, strain HOC1, hits give low values 1.03 | S. cerevisiae deletion strains, locus YKL068W, hits give low values 0.995 | S. cerevisiae deletion strains, locus YKL085W, strain MDH1 (second series), hits give low values 1.01 | S. cerevisiae deletion strains, locus YKL085W, strain MDH1, hits give low values 1.01 | S. cerevisiae deletion strains, locus YKL190W, strain CNB1, hits give low values 0.997 | S. cerevisiae deletion strains, locus YKR001C, strain vps1, hits give low values 1.05 | S. cerevisiae deletion strains, locus YLR039C, strain RIC1, hits give low values 1.12 | S. cerevisiae deletion strains, locus YLR058C, strain SHM2, hits give low values 1.04 | S. cerevisiae deletion strains, locus YLR102C, strain apc9, hits give low values 1 | S. cerevisiae deletion strains, locus YLR268W, strain sec22, hits give low values 1.04 | S. cerevisiae deletion strains, locus YLR330W, strain CHS5, hits give low values 1.02 | S. cerevisiae deletion strains, locus YLR371W, strain rom2, hits give low values 1.05 | S. cerevisiae deletion strains, locus YLR418C, strain cdc73, hits give low values 1.08 | S. cerevisiae deletion strains, locus YML016C, strain PPZ1, hits give low values 1.03 | S. cerevisiae deletion strains, locus YML032C, strain rad52, hits give low values 1.01 | S. cerevisiae deletion strains, locus YML124C, strain tub3, hits give low values 0.994 | S. cerevisiae deletion strains, locus YMR078C, strain ctf18, hits give low values 1 | S. cerevisiae deletion strains, locus YMR223W, strain ubp8, hits give low values 1.03 | S. cerevisiae deletion strains, locus YMR307W, strain GAS1, hits give low values 1.15 | S. cerevisiae deletion strains, locus YNL067W, strain RPL9B, hits give low values 1 | S. cerevisiae deletion strains, locus YNL153C, strain GIM3, hits give low values 1.03 | S. cerevisiae deletion strains, locus YNL233W, strain BNI4, hits give low values 1.06 | S. cerevisiae deletion strains, locus YNL250W, strain rad50, hits give low values 0.989 | S. cerevisiae deletion strains, locus YNL271C, strain bni1, hits give low values 1.01 | S. cerevisiae deletion strains, locus YNL298W, strain CLA4, hits give low values 1.01 | S. cerevisiae deletion strains, locus YNL307C, strain MCK1, hits give low values 1 | S. cerevisiae deletion strains, locus YNR052C, strain pop2, hits give low values 1.01 | S. cerevisiae deletion strains, locus YOL006C, strain TOP1, hits give low values 1.17 | S. cerevisiae deletion strains, locus YOL012C, strain htz1 1.04 | S. cerevisiae deletion strains, locus YOL147C, strain pex11, hits give low values 1.02 | S. cerevisiae deletion strains, locus YOR061W, strain CKA2, hits give low values 1.02 | S. cerevisiae deletion strains, locus YOR069W, strain VPS5, hits give low values 1.02 | S. cerevisiae deletion strains, locus YOR136W, strain idh2, hits give low values 1 | S. cerevisiae deletion strains, locus YOR144C, strain elg1, hits give low values 1.01 | S. cerevisiae deletion strains, locus YOR184W, strain ser1, hits give low values 1.04 | S. cerevisiae deletion strains, locus YOR316C, strain cot1, hits give low values 1.01 | S. cerevisiae deletion strains, locus YPR119W, strain clb2, hits give low values 1 | S. cerevisiae deletion strains, locus YPR141C, strain kar3, hits give low values 1 | S. cerevisiae deletion strains, locus YPR163C, strain tif3, hits give low values 1.02 | S. cerevisiae deletion strains, locus YPR167C, strain met16, hits give low values 1 | S. cerevisiae deletion strains, strain wtn01, hits give low values 1.04 | S. cerevisiae strains, strain wild type, hits give low values 1.02
